Inconclusive results are not listed. Where a call stands in place of a potency, no number is given. Unmarked numbers belong to inactive results. Activity calls are given as the source filed them. Unless noted, the call rests on the fitted dose curve.
Experiments:
[1] = qHTS assay to identify small molecule agonists of the vitamin D receptor (VDR) signaling pathway - cell viability counter screen (AID 743224; active means well fitted curve in the direction sought with a large enough effect in the repeat runs; an effect the other way counts as inactive or inconclusive; further: series mostly up to about 63 µM; nearly all actives have a fitted effect of over 50% in size)
Method in brief: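 Compounds were pin-transferred onto VDR-bla cells plated 4 h earlier; following 16 h incubation at 37C, cell viability was quantified by CellTiter-Glo luminescence after 30 min at room temperature.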

[2] = qHTS assay to identify small molecule antagonists of the vitamin D receptor (VDR) signaling pathway - cell viability counter screen (AID 743225; active means well fitted curve in the direction sought with a large enough effect in the repeat runs; an effect the other way counts as inactive or inconclusive; further: nearly all actives have a fitted effect of over 50% in size)
Method in brief: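 Read-out: CellTiter-Glo luminescence measured 30 min after reagent addition at room temperature. Cells were VDR-bla HEK 293T exposed 16 h at 37C, 5% CO2, to compound with 3 nM final calcitriol agonist.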

[3] = qHTS assay to identify small molecule agonists of the NFkB signaling pathway - cell viability counter screen (AID 1159515); further: series mostly up to about 61 µM; nearly all actives have a fitted effect of over 55% in size
Method in brief: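 Parallel cytotoxicity counter screen in ME-180 cells carrying an NFkB-response-element beta-lactamase reporter, 2,000 cells/well. Compound exposure lasted 5 hr at 37 C, 5% CO2. Cell viability was quantified by CellTiter-Glo luminescence.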

[4] = qHTS assay to identify small molecule agonists of the endoplasmic reticulum stress response signaling pathway (AID 1159516; active means well fitted activation curve with a large enough effect in the signal ratio in the repeat runs, not every such curve was filed as active; the % refers to the signal ratio)
Method in brief: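 Using a HeLa line with an ESRE-driven beta-lactamase gene, agonist activity was measured by FRET substrate fluorescence (460 and 530 nm emission) after cells were treated with compounds for 5 hr at 37 C and 5% CO2.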

[5] = qHTS assay to identify small molecule agonists of the endoplasmic reticulum stress response signaling pathway - cell viability counter screen (AID 1159517);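 further: HeLa cells carrying an ER stress response element beta-lactamase reporter; series mostly up to about 61 µM; nearly all actives have a fitted effect of over 50% in size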
Method in brief: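 ESRE-bla HeLa cells (1,500/well) were plated overnight at 37 C and exposed to compounds for 5 hr. After the 2 hr beta-lactamase substrate read, CellTiter-Glo went into the same wells, and luminescence was read after 30 min at room temperature.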

[6] = qHTS assay to identify small molecule antagonists of the retinoid-related orphan receptor gamma (ROR-gamma) signaling pathway - cell viability counter screen (AID 1159520; active means well fitted curve in the direction sought with a large enough effect in the repeat runs; an effect the other way counts as inactive or inconclusive; further: nearly all actives have a fitted effect of over 50% in size)
Method in brief: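 Cytotoxicity was read from cellular ATP (CellTiter-Glo luminescence) after 16 hr at 37 C with 1 uM doxycycline induction. The inducer was added 2 hr after compound transfer to Tet-on ROR gamma CHO cells.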

[7] = qHTS assay to identify small molecule agonists of the AP-1 signaling pathway - cell viability counter screen (AID 1159525); further: nearly all actives have a fitted effect of over 55% in size
Method in brief: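 Intracellular ATP by Cell Titer Glo luminescence (30 min, RT) in the same ME-180 AP-1-bla wells after the 5 h compound exposure at 37 °C. Normalised to tetra n-octyl ammonium bromide and DMSO controls.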

[8] = qHTS assay to identify small molecule agonists of the AP-1 signaling pathway (AID 1159526); further: potency means the concentration at half of the fitted maximal effect
[9] = target: Nuclear receptor ROR-gamma (Homo sapiens) (UniProt P51449); assay: qHTS assay to identify small molecule antagonists of the retinoid-related orphan receptor gamma (ROR-gamma) signaling pathway (AID 1159521; active means well fitted curve in the direction sought with a large enough effect in the repeat runs; an effect the other way counts as inactive or inconclusive; further: nearly all actives have a fitted effect of over 50% in size; further: potency means the concentration at half of the fitted maximal effect)
Method in brief: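 CHO Tet-on RORγ, RORE-luc reporter. Cpd 2 h pre-incubation, then dox hyclate 1 uM final, 16 h, 37 C/5% CO2. ONE-Glo luminescence; decrease = antagonist.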

[10] = target: Retinoic acid receptor RXR-alpha (Homo sapiens) (UniProt P19793); assay: qHTS assay to identify small molecule agonists of the RXR signaling pathway (AID 1159527); further: nearly all actives have a fitted effect of over 35% in size
Method in brief: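 Read-out: beta-lactamase FRET ratio (405 nm excitation, 460 and 530 nm emission) after 2 hr substrate loading at room temperature. Cells were RXR-alpha-UAS-bla HEK 293T treated with compounds for 16 hr in 2% charcoal-stripped FBS medium.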

Chain of Retinoic acid receptor RXR-alpha (Homo sapiens) (P19793 whole entry, looked up): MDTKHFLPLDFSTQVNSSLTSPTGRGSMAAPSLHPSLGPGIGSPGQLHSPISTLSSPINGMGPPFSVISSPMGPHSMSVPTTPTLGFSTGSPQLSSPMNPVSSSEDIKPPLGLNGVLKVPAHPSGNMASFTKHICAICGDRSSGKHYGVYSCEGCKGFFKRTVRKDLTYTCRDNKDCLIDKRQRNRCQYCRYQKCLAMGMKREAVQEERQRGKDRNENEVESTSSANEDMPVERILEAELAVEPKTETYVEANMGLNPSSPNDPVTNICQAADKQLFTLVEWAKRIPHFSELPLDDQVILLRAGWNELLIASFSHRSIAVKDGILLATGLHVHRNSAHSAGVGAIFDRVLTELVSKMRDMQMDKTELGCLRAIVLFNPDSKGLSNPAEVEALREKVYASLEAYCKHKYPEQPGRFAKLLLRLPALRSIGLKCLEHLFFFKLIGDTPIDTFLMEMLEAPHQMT

SMILES	Potency [1]	Potency [2]	Potency [3]	Potency [4]	outcome [5]	Potency [6]	Potency [7]	Potency [8]	Potency [9]	Potency [10]
N#CCc1cccc(C(F)(F)F)c1	inactive	inactive	inactive	inactive	inactive	inactive	inactive	–	–	–
CCCCOc1ccc(CC(=O)NO)cc1	inactive	inactive	inactive	inactive	inactive	inactive	inactive	inactive	–	–
CC(C(=O)O)c1ccc(-c2ccccc2)c(F)c1 (stereo not drawn)	inactive	inactive	inactive	inactive	inactive	inactive	inactive	inactive	–	–
OCC1CC2CC1C1CCC(CO)C21 (stereo not drawn)	inactive	inactive	inactive	inactive	inactive	inactive	inactive	inactive	–	–
CCCCCCCCCCCCCCCBr	inactive	inactive	inactive	inactive	inactive	inactive	–	–	inactive	inactive
CCOc1ccc2[nH]cc(C(=O)NCc3ccccc3)c(=O)c2n1	inactive	inactive	inactive	inactive	inactive	inactive	–	inactive	inactive	–
N[C@H]1C(O)O[C@H](CO)[C@H](O)[C@@H]1O (stereo partly drawn)	inactive	inactive	inactive	inactive	inactive	inactive	–	inactive	inactive	–
CCN1CCC[C@H]1CNC(=O)c1c(OC)ccc(Br)c1OC	inactive	inactive	inactive	inactive	inactive	inactive	inactive	inactive	–	–
Cc1ncsc1CCO	inactive	inactive	inactive	inactive	inactive	inactive	–	inactive	inactive	–
CC(=O)SCc1ccco1	inactive	inactive	inactive	inactive	inactive	inactive	–	–	inactive	–
COC(=O)CSc1cc(N=c2sc(=O)n3n2CCCC3)c(F)cc1Cl	inactive	inactive	inactive	inactive	inactive	inactive	inactive	inactive	–	inactive
C=C(C)C(=O)OC(C)C	–	inactive	inactive	inactive	inactive	inactive	–	–	inactive	–
CC(O)C1CCCCC1 (stereo not drawn)	inactive	inactive	inactive	inactive	inactive	inactive	–	inactive	inactive	–
N#Cc1c(F)cccc1F	inactive	inactive	inactive	inactive	inactive	inactive	–	inactive	inactive	–
C#CCOC(=O)[C@@H](C)Oc1ccc(Oc2ncc(Cl)cc2F)cc1	inactive	inactive	inactive	inactive	inactive	inactive	–	inactive	inactive	–
CC(C)c1ccc2c(C(C)C)cc(C(C)C)c(S(=O)(=O)O)c2c1	inactive	inactive	inactive	inactive	inactive	inactive	inactive	–	–	inactive
CC(C)CC=O	inactive	–	inactive	inactive	inactive	inactive	inactive	inactive	–	–
Cc1cccc(OCCOc2cccc(C)c2)c1	inactive	–	inactive	inactive	inactive	inactive	inactive	inactive	–	–
Cl/C(=C\n1cncn1)c1ccc(Cl)cc1Cl	inactive	inactive	inactive	inactive	inactive	inactive	–	–	inactive	–
CNCC[C@@H](Oc1ccccc1C)c1ccccc1	–	inactive	inactive	inactive	inactive	inactive	inactive	21.3 µM (active)	–	–
O=C1c2cccc(O)c2C(=O)c2c(O)cc(CO)cc21	inactive	inactive	inactive	inactive	inactive	inactive	inactive	inactive	–	–
O=C(NS(=O)(=O)/C=C/c1cccs1)c1ccc(F)cc1Br	inactive	inactive	inactive	inactive	inactive	inactive	inactive	inactive	–	–
CCCCCC(CO)CCC (stereo not drawn)	inactive	inactive	inactive	inactive	inactive	inactive	inactive	inactive	–	–
C[Si](C)O[Si](C)(C)O[Si](C)(C)O[Si](C)C	inactive	inactive	inactive	inactive	inactive	inactive	–	inactive	inactive	–
OCCC1CCCCN1 (stereo not drawn)	inactive	inactive	inactive	inactive	inactive	inactive	inactive	inactive	–	–
Nc1cnn([C@@H]2O[C@H](CO)[C@@H](O)[C@H]2O)c(=O)n1	inactive	inactive	inactive	inactive	inactive	inactive	–	inactive	21.7 µM (active)	–
O=C(O)Cc1sc(-c2ccccc2)nc1-c1ccc(Cl)cc1	inactive	inactive	inactive	inactive	inactive	inactive	–	–	inactive	–

From PubChem BioAssay (Tox21)
